Source: PubChem
Hits are enriched below; roughly 2.6% of the tested compounds scored in any of these assays.
GPR7 antag: blocks human GPR7 receptor signaling; GPR7-expressing cells, fluorescence antagonist assay; inhibition, % at 4.4 µM; actives 1.1% (n = 290,000); in the data active = inhibition above about 16%, passing the limit was not always enough;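 also: cells stimulated with the agonist NPW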
Target sequence (P48145 whole entry, looked up): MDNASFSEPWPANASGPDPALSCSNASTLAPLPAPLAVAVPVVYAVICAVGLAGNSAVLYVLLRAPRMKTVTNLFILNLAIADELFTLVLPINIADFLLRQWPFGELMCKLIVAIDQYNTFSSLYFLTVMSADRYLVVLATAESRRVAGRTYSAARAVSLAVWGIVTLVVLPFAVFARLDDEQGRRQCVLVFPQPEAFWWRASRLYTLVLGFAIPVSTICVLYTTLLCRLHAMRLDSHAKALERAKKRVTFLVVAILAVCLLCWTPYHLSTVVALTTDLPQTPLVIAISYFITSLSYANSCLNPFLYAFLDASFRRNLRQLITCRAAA
Ba/F3 V617F tox: reduce viability of Ba/F3 cells dependent on JAK2V617F. Ba/F3 EpoR-JAK2V617F viability, ATP luminescence. inhibition, % at 5.6 µM. actives 1.1% (n = 220,000);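 active = inhibition above the campaign mean plus 3 SD over all tested compounds, cut at about 24% in these data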;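 also: cytokine-independent growth of Ba/F3 cells driven by EpoR plus mutant JAK2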
BaF3 tox: parental Ba/F3 viability inhibition as JAK2V617F counter-screen; CellTiter-Glo ATP luminescence; AID 1486; actives 1.1% (n = 220,000); inhibition, % at 5.6 µM;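 active = inhibition above a per-campaign cutoff, the mean inhibition of all tested compounds plus 3 SD, cut at about 27% in these data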
DNA FID counter: fluorescent intercalator displacement, NS3 helicase counter-screen | DNA fluorescent intercalator displacement, fluorescence | inhibition, % at 7.9 µM | actives 0.17% (n = 290,000); in the data active = inhibition above about 37%;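 also: higher means more ethidium bromide displaced from hairpin DNA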
IEC-6 tox: counter-screen for KLF5 inhibitors: cytotoxicity in IEC-6 cells | IEC-6 cytotoxicity, luminescence viability | inhibition, % at 5 µM | actives 0.78% (n = 290,000)
KLF5 inh: inhibitors of KLF5 expression. DLD-1 KLF5 promoter-luciferase reporter, luminescence. inhibition, % at 5 µM. actives 0.23% (n = 290,000);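 active = inhibition above a per-plate limit of that plate's mean compound inhibition plus 3 SD, cut at about 60% in these data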;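 also: higher means less KLF5 promoter-driven luciferase light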
IEC-6 tox confirm: confirmation of cytotoxic compounds in rat IEC-6 intestinal epithelial cells. shares compounds with IEC-6 tox. IEC-6 rat intestinal epithelial viability, luminescence. inhibition, % at 5 µM. actives 63% (n = 1,900). AID 1907
Hits are given with their value; 0 = inactive; - = no result given. Rule as the data show it, unless noted: active = inhibition above about 22%; inactive = the rest.

SMILES	GPR7 antag	Ba/F3 V617F tox	BaF3 tox	DNA FID counter	IEC-6 tox	KLF5 inh	IEC-6 tox confirm
Cc1ccn2c(C(=O)CSc3ccccc3)c(C)nc2c1	0	0	0	0	23.2	0	0
O=C(Nc1cccc2ccccc12)c1ccc([N+](=O)[O-])o1	0	-	-	0	96	0	22
Cc1ccc(C(=O)CCNc2ccc(F)c(Cl)c2)o1	0	46	58	0	31	0	34
CCCCNc1nc(-c2ccccc2)c(C(=O)OCC)cc1C#N	0	0	0	0	0	0	-
COc1cc2c(cc1OC)CN(C(=O)/C=C/c1cccs1)CC2	0	81.3	62.6	0	59.3	0	52.0
Cc1ccc(NC(=O)CSc2n[nH]c(C)c2[N+](=O)[O-])cc1C	0	0	0	0	0	0	-
CCOCCCN1CN(Cc2ccccc2)CNC1=S	0	0	0	0	0	0	-
CCOc1ccccc1NC(=O)Cn1c(-c2ccc(Cl)cc2)noc1=O	0	0	0	0	0	0	-
O=C(CN(c1cccc(C(F)(F)F)c1)S(=O)(=O)c1ccc(Cl)c([N+](=O)[O-])c1)NCc1ccc(F)cc1	0	0	0	0	0	0	-
COc1ccc(C)cc1NS(=O)(=O)c1ccc(-c2cnc(C3CC3)o2)cc1	0	-	-	0	90	0	62
O=C(OC1CCCCC1=O)c1cc(Cl)ccc1[N+](=O)[O-] (configuration not stated)	0	0	0	0	0	0	-
CC(Nc1ncnc2ccccc12)c1ccccc1 (configuration not stated)	0	-	-	0	28	0	27
CCOc1cc(S(=O)(=O)NCc2ccncc2)ccc1Cl	0	64	84	0	24	0	0
CCOC(=O)C1=C(C)NC2=C(C(=O)CC(c3cccs3)C2)C1c1cccs1 (configuration not stated)	0	0	0	0	0	0	-
Cc1c(O)ccc2c(CN(C)Cc3ccccc3)cc(=O)oc12	0	0	0	0	58	0	0
CCOc1ccc(Cn2cc(F)c(=O)[nH]c2=O)cc1	0	0	0	0	0	0	-
Cc1ccc(-c2csc(NC(=O)c3ccc([N+](=O)[O-])o3)n2)cc1	0	-	-	0	100	0	42
CC(C)C[C@H](NC(=O)c1[nH]cnc1C(=O)N[C@@H](C)C(=O)OCc1ccccc1)C(=O)OC(C)(C)C	0	-	-	0	0	0	-
CC(C)CNC(=S)NNC(=O)c1csc2c1CCCC2	0	0	0	0	0	0	-
COc1cccc(/C=N/NC(=O)c2cc3c(OC)c(OC)ccc3[nH]2)c1OC	0	54	42	0	55	0	42
Cc1csc2sc(-c3ccnc(SCC(=O)NCc4ccccc4)n3)c(C)c12	0	81	60	0	74	0	65
Cc1ccc(-c2cc(C(=O)N/N=C/c3c(C)nn(-c4ccccc4)c3C)n[nH]2)s1	0	74	82	0	68	0	56
COc1ccccc1N(CC(O)CN1CCOCC1)S(=O)(=O)c1ccccc1 (configuration not stated)	0	-	-	0	0	0	-
CC1(C)CC(N2CCCC2)=CC(=[N+]2CCCCC2)C1	0	82	67	0	23	0	33
Cn1cc([N+](=O)[O-])c(C(=O)Nc2ccc(C3CCCCC3)cc2)n1	0	0	0	0	25	0	30
SMILES	GPR7 antag	Ba/F3 V617F tox	BaF3 tox	DNA FID counter	IEC-6 tox	KLF5 inh	IEC-6 tox confirm
Cc1cc(O)c(NC(=O)c2ccco2)cc1C	0	0	0	0	0	0	-
O=C(Nc1cc(-c2nc3ncccc3o2)ccc1Cl)c1ccc([N+](=O)[O-])o1	0	-	-	0	93	0	30
COc1ccc(CCNC(=O)C2CC(=O)N(C3CCCCCCC3)C2)cc1OC (configuration not stated)	0	0	0	0	0	0	-
CCOC(=O)c1sc(NC(=O)c2cccc(S(=O)(=O)N(CC)CC)c2)cc1C	0	0	0	0	0	0	-
COc1cc2c(cc1OC)CN(C(=O)/C=C/c1ccccc1[N+](=O)[O-])CC2	0	-	-	0	24.2	0	0
Nc1nn(-c2ccccc2)c(N)c1N=Nc1cccc(F)c1	0	84	80	0	77	0	59
CCC(=O)OCCNc1cc(Sc2nc3ccccc3[nH]2)c2nonc2c1[N+](=O)[O-]	0	0	0	0	54	0	0
Cc1ccc(N=Nc2c(N)[nH]n3c(=O)cc(C)nc23)cc1	0	0	0	0	22.4	0	0
Cc1noc(C)c1CS(=O)(=O)c1ccc(Br)cc1	0	0	0	0	0	0	-
O=C(c1cc(COc2c(F)cccc2F)on1)N1CCN(C2CCCCC2)C(=O)C1	0	-	-	0	0	0	-
COc1ccc(CNC(=O)c2ccccc2[N+](=O)[O-])cc1	0	0	0	0	0	0	-
CCCN(CCC)CCCNC(=O)c1cc2c(=O)n(CC)c3ccccc3c2s1	0	-	-	0	22	0	0
CCN1C(=O)C(O)(C2COC(C)(C)CC2=O)c2cc(Br)ccc21 (configuration not stated)	0	0	33	0	84	0	0
COc1ccccc1/C=C/C(=O)Nc1ccc2c(c1)OCCO2	0	0	0	0	25	0	0
Cc1nc2ccc(NC(=O)NCCO)cc2s1	0	0	0	0	0	0	-
CN1C(=O)/C(=C2/C=Cc3ccccc3N2CCCS(=O)(=O)O)SC1=S	0	0	0	0	0	0	-
Cc1ccccc1C=Nc1ccccc1C(N)=O	0	0	0	0	23	0	0
CCOc1ccc(N2C(=O)CC(N(CCc3ccc(OC)c(OC)c3)C(=O)/C=C/C(=O)O)C2=O)cc1 (configuration not stated)	0	0	0	0	0	0	-
CCOc1ccc2[nH]c(=O)c(CN(CCN3CCCC3)C(=S)Nc3ccccc3OCC)cc2c1	0	0	0	0	0	0	-
N#Cc1nc(COc2ccccc2)oc1N1CCC(Cc2ccccc2)CC1	0	0	0	0	0	0	-
C=CCNc1nnc(Cc2ccc(C(C)C)cc2)c(=O)[nH]1	0	-	-	0	23	0	0
COc1ccc(S(=O)(=O)NCc2ccccn2)cc1NC(=O)c1ccccc1	0	-	-	0	45	0	45
COc1cccc(N2CC(O)=C(c3nc4ccccc4s3)C2=N)c1	0	76	81	0	79	0	57
O=C(OCC(=O)N1CCCC1=O)c1nc(Cl)c(Cl)c(Cl)c1Cl	0	-	-	0	42	0	0
CC1(C)CC(=O)C=C(Nc2ccc(Br)cc2F)C1	0	-	-	0	0	0	-
Cc1ccc(-c2nn(CC(=O)NCc3cc(-c4nn(C)c(=O)c5ccccc45)ccc3C)c(=O)c3ccccc23)cc1	0	0	0	0	0	0	-
CN1CCN(C(=O)C2(NC(=O)NCc3ccccc3)CCCCC2)CC1	0	0	0	0	0	0	-
Cc1ccc(-n2nc3c(N4CCC(C(=O)NCCc5ccccc5C)CC4)nnc(C)c3c2C)cc1	0	-	-	37	23	0	34
